# Results filed as inconclusive are left out. The source made the active and inactive calls. Calls come from the whole dose curve; as a rule, active = well fitted cell-killing curve with a large enough effect; inconclusive = small, poorly fitted or top-dose-only effect, or effect the other way; inactive = no such curve, though single readings can be large or run the other way.
# Test: qHTS of pediatric cancer cell lines to identify multiple opportunities for drug repurposing: Confirmatory screen for Rh30 cells (AID 1347126); note: nearly all actives have a fitted effect of over 55% in size
# Settings: Rh30 rhabdomyosarcoma cell viability; series mostly up to 45.9 µM
# In short: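 Cells (500-1,000/well) in growth media were settled 5 h at 37 degrees C, then given compounds for 48 h. Viability was read as CellTiter-Glo luminescence. Primary runs used MIPE at 11 points (0.78 nM-46 µM) and NPC at 8 points (0.59 nM-46 µM); follow-ups used 11 points.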
# Potency is the fitted concentration of half-maximal effect.
row,Compound,Potency
1,COCCn1c2c([n+](Cc3cnccn3)c1C)C(=O)c1ccccc1C2=O,inactive
2,O=C(C=Cc1cccc(S(=O)(=O)Nc2ccccc2)c1)NO,5.37 µM (active)
3,Cc1ccc(C(=O)Nc2ccc(CN3CCN(C)CC3)c(C(F)(F)F)c2)cc1C#Cc1cnc2cccnn12,5.22 µM (active)
4,CNC(=O)c1nn(C)c2c1C(C)(C)Cc1cnc(Nc3ccc(N4CCN(C)CC4)cc3)nc1-2,0.928 µM (active)
5,Nc1ccccc1NC(=O)c1ccc(CNC(=O)OCc2cccnc2)cc1,19.1 µM (active)
6,CC(=O)Nc1nc(C)c(-c2ccc(Cl)c(S(=O)(=O)NCCO)c2)s1,14.7 µM (active)
7,Cc1[nH]nc2ccc(-c3cncc(OC[C@@H](N)Cc4ccccc4)c3)cc12,47.9 µM (active)
8,O=c1[nH]nc(Sc2ncc([N+](=O)[O-])s2)n1-c1ccc2c(c1)OCCO2,7.37 µM (active)
9,COc1c(OCCCN2CCOCC2)ccc2c3n(c(=NC(=O)c4cnc(N)nc4)nc12)CCN3,0.456 µM (active)
10,Nc1cc(C(F)(F)F)c(-c2cc(N3CCOCC3)nc(N3CCOCC3)n2)cn1,4.14 µM (active)
11,COc1ccc(-n2nc(C(N)=O)c3c2C(=O)N(c2ccc(N4CCCCC4=O)cc2)CC3)cc1,0.147 µM (active)
12,Cc1cn2c(-c3cn[nH]c3)cnc2c(Nc2ccc(C(=O)N3CCNCC3)cc2F)n1,16.5 µM (active)
13,CCNC(=O)Nc1ccc2ncc(Nc3ccc(C)cc3)nc2n1,inactive
14,C=CC(=O)Nc1cccc(Oc2nc(Nc3ccc(N4CCN(C)CC4)cc3OC)ncc2Cl)c1,13.1 µM (active)

# Reference: PubChem BioAssay (NCATS)
